# Data taken from paper PMC7862700, “An all-to-all approach to the identification of sequence-specific readers for epigenetic DNA modifications on cytosine”.
# How the values were obtained:
# Test in all cases: DAPPL (digital affinity profiling via proximity ligation, sequencing); 10 mM Tris-HCl pH 7.5, 50 mM NaCl, 1 mM DTT, 4% glycerol, room temperature, 30 min; GST-TFs on glutathione beads, 16-mer random dsDNA library, 0.1% formaldehyde crosslink after washing; high values mean tight binding
# FLI1 = biological target: T1, FLI1 (Homo sapiens, UniProt Q01543 1-452); conditions: protein: recombinant; tags: N-terminal GST; dsDNA, one strand shown
# T1 sequence: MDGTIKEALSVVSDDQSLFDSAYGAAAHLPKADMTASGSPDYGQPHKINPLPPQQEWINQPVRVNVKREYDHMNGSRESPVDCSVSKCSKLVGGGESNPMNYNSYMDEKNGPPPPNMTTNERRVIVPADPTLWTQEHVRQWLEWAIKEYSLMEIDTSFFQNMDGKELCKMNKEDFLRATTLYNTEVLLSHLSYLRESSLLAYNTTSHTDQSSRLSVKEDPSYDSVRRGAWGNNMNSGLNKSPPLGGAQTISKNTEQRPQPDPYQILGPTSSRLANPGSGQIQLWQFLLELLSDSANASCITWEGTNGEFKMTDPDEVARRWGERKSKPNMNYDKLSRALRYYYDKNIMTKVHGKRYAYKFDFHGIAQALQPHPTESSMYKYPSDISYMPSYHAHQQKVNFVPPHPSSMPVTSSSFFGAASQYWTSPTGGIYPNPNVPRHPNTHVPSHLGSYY
# Outline: (§1)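 Sequencing on an Illumina NextSeq500 followed washing, crosslinking with 0.1% formaldehyde, proximity ligation (BsaI/T4 ligase, 1 h, 37 °C) and PCR amplification of pools that had been incubated for 30 min at room temperature with 200 nmole of a random double-stranded 16-mer DNA library in Tris/NaCl/DTT/glycerol buffer. Each pool held DNA-barcoded human transcription factors, expressed in yeast as GST fusions and captured on glutathione beads, plus a tag-only sample. Binding signal is a hexamer's read frequency for a factor divided by its frequency in the tag-only sample.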
# ELK1 = biological target: T2, ELK1 (Homo sapiens, UniProt P19419 1-428); conditions: protein: recombinant; tags: N-terminal GST; dsDNA, one strand shown
# T2 sequence: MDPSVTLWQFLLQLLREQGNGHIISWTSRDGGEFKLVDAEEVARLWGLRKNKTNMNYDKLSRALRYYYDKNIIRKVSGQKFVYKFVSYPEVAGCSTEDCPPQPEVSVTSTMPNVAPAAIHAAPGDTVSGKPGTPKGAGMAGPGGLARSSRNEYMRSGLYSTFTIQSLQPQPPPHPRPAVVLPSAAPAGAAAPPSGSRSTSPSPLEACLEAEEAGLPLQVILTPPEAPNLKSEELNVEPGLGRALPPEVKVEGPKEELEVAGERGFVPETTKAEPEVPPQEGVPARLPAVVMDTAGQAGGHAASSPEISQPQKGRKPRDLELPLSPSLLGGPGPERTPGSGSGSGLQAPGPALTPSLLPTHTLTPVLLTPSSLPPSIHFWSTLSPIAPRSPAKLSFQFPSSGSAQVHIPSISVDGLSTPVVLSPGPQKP
# Outline: as §1
# GABPA = biological target: T3, GABPA (Homo sapiens, UniProt Q06546 1-454); conditions: protein: recombinant; tags: N-terminal GST; dsDNA, one strand shown
# T3 sequence: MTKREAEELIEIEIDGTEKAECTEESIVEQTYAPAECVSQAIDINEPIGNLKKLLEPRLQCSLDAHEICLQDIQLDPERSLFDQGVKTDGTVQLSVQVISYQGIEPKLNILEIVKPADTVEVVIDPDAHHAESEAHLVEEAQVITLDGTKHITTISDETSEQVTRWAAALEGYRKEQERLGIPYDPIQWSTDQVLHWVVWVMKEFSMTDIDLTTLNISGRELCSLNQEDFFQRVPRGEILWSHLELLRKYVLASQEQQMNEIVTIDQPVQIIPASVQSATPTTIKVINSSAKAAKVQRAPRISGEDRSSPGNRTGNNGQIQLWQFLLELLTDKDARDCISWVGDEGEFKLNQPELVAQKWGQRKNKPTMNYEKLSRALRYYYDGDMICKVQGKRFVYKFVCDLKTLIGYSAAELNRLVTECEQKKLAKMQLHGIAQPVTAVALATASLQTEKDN
# Outline: as §1
# ERG = biological target: T4, ERG (Homo sapiens, UniProt P11308 1-479); conditions: protein: recombinant; tags: N-terminal GST; dsDNA, one strand shown
# T4 sequence: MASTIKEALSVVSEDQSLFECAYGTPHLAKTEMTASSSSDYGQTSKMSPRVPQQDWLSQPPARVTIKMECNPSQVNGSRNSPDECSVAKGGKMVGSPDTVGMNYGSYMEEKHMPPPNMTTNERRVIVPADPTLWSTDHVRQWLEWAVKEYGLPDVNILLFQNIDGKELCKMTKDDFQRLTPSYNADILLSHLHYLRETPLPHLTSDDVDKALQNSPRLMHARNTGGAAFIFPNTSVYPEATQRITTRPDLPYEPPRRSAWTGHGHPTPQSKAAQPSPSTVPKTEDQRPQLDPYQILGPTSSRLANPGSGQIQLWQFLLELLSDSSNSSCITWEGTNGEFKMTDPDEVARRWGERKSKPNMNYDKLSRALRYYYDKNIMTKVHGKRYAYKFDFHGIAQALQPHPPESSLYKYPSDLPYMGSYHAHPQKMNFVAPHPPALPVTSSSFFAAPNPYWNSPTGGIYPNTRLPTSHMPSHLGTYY
# Outline: as §1
# ELF1 = ELF1 (Homo sapiens, UniProt P32519 1-619); conditions: protein: recombinant; tags: N-terminal GST; dsDNA, one strand shown
# Outline: as §1
# EHF = biological target: T5, EHF (Homo sapiens, UniProt Q9NZC4 1-300); conditions: protein: recombinant; tags: N-terminal GST; dsDNA, one strand shown
# T5 sequence: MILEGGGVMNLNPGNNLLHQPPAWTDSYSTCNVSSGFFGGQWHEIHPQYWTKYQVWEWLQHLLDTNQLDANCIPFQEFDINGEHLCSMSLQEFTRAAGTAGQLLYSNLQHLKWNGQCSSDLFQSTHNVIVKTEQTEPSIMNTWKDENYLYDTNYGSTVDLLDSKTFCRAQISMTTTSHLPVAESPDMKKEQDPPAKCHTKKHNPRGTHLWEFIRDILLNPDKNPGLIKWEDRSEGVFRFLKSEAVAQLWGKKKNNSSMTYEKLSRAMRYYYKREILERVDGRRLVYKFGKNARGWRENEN
# Outline: as §1
# SPI1 = SPI1 (Homo sapiens, UniProt P17947 1-270); conditions: protein: recombinant; tags: N-terminal GST; dsDNA, one strand shown
# Outline: as §1
# SPIB = SPIB (Homo sapiens, UniProt Q01892 1-262); conditions: protein: recombinant; tags: N-terminal GST; dsDNA, one strand shown
# Outline: as §1
# ELK3 = biological target: T6, ELK3 (Homo sapiens, UniProt P41970 1-407); conditions: protein: recombinant; tags: N-terminal GST; dsDNA, one strand shown
# T6 sequence: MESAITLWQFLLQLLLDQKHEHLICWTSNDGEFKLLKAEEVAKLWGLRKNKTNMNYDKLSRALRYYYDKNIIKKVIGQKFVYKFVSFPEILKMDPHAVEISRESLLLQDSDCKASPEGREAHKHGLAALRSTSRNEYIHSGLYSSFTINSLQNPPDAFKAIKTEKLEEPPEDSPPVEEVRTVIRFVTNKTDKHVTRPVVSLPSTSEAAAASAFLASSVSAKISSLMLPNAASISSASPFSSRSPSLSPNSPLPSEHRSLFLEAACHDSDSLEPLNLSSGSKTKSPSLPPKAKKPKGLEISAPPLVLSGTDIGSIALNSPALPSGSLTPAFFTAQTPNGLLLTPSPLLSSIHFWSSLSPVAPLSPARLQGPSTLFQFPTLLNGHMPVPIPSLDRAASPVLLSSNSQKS
# Outline: as §1
# FEV = biological target: T7, FEV (Homo sapiens, UniProt Q99581 1-238); conditions: protein: recombinant; tags: N-terminal GST; dsDNA, one strand shown
# T7 sequence: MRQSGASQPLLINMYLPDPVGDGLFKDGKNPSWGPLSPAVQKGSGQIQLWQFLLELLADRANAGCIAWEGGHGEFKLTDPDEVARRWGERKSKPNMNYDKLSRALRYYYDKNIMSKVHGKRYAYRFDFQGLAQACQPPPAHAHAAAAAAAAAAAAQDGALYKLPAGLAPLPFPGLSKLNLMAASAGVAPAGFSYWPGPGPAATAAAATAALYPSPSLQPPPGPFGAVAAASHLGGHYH
# Outline: as §1
# ETV5 = ETV5 (Homo sapiens, UniProt P41161 1-510); conditions: protein: recombinant; tags: N-terminal GST; dsDNA, one strand shown
# Outline: as §1
# HSF1 = HSF1 (Homo sapiens, UniProt Q00613 1-529); conditions: protein: recombinant; tags: N-terminal GST; chain copies: 3; dsDNA, one strand shown
# Outline: as §1
# SPIC = biological target: T8, SPIC (Homo sapiens, UniProt Q8N5J4 1-248); conditions: protein: recombinant; tags: N-terminal GST; dsDNA, one strand shown
# T8 sequence: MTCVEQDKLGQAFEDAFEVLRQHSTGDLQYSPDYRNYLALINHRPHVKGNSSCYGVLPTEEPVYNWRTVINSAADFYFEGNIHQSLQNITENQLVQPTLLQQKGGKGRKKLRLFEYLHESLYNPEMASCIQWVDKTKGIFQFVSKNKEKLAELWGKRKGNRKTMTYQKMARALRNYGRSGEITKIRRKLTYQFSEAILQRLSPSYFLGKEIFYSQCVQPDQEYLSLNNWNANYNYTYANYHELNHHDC
# Outline: as §1
# ELF4 = ELF4 (Homo sapiens, UniProt Q99607 1-663); conditions: protein: recombinant; tags: N-terminal GST; dsDNA, one strand shown
# Outline: as §1
# ELK4 = biological target: T9, ELK4 (Homo sapiens, UniProt P28324-2 1-405); conditions: protein: recombinant; tags: N-terminal GST; dsDNA, one strand shown
# T9 sequence: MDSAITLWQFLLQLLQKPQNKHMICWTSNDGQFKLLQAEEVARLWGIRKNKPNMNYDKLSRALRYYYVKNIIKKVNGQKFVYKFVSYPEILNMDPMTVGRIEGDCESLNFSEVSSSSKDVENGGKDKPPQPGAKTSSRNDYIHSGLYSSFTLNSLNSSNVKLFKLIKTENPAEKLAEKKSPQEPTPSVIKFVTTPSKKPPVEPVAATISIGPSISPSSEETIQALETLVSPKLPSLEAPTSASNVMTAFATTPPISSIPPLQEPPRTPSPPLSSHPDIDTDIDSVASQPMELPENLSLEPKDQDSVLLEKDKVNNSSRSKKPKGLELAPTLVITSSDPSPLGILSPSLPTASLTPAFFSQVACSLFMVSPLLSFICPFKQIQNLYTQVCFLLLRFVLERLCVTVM
# Outline: as §1
# ETV2 = biological target: T10, ETV2 (Homo sapiens, UniProt O00321 1-342); conditions: protein: recombinant; tags: N-terminal GST; dsDNA, one strand shown
# T10 sequence: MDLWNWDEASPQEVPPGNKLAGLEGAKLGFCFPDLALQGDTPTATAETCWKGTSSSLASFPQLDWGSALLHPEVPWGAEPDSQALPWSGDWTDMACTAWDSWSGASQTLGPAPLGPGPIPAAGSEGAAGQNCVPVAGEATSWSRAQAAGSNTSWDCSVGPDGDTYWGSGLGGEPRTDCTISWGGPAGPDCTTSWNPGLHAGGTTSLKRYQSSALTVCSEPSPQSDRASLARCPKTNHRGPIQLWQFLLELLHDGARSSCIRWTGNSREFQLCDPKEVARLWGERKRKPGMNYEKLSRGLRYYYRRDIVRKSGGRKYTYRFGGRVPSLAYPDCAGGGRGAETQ
# Outline: as §1
# ELF3 = biological target: T11, ELF3 (Homo sapiens, UniProt P78545 1-371); conditions: protein: recombinant; tags: N-terminal GST; dsDNA, one strand shown
# T11 sequence: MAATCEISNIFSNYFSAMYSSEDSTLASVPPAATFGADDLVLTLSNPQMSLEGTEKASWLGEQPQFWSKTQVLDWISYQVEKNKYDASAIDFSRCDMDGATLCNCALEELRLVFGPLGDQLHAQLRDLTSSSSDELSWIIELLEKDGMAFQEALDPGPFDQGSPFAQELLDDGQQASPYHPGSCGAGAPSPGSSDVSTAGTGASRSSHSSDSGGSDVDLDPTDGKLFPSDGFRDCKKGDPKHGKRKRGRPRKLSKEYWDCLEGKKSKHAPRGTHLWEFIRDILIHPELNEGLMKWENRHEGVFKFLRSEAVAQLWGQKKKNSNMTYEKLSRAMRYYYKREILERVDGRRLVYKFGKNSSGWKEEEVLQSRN
# Outline: as §1
# CRX = CRX (Homo sapiens, UniProt O43186 1-299); conditions: protein: recombinant; tags: N-terminal GST; dsDNA, one strand shown
# Outline: as §1
# ETV1 = ETV1 (Homo sapiens, UniProt P50549 1-477); conditions: protein: recombinant; tags: N-terminal GST; dsDNA, one strand shown
# Outline: as §1
# Sequence of CRX (O43186 whole entry): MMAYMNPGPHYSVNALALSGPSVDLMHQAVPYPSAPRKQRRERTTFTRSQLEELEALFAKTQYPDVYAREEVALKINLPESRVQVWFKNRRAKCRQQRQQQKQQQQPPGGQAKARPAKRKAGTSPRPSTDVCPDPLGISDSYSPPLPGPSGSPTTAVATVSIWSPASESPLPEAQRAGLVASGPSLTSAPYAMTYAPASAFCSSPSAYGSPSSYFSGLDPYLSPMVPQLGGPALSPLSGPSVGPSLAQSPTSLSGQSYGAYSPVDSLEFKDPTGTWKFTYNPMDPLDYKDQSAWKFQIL
# Sequence of ELF4 (Q99607 whole entry): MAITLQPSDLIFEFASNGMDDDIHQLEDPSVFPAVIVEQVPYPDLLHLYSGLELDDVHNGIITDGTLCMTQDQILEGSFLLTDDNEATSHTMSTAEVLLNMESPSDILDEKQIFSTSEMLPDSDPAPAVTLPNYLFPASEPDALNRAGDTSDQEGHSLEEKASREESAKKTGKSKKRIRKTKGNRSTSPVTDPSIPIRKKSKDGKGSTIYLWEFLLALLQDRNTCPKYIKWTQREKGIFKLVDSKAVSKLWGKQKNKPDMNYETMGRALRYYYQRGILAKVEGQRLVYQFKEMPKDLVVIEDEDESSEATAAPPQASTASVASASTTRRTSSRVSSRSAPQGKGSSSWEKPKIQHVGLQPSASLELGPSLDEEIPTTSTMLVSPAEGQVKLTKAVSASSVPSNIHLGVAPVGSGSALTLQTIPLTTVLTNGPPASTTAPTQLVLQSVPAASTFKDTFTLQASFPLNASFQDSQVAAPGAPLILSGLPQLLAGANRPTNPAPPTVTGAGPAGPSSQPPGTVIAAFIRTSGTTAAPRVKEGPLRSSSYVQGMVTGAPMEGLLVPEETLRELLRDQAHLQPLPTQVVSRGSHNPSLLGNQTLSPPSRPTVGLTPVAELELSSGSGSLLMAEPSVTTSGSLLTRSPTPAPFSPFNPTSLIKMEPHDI
# Sequence of ETV1 (P50549 whole entry): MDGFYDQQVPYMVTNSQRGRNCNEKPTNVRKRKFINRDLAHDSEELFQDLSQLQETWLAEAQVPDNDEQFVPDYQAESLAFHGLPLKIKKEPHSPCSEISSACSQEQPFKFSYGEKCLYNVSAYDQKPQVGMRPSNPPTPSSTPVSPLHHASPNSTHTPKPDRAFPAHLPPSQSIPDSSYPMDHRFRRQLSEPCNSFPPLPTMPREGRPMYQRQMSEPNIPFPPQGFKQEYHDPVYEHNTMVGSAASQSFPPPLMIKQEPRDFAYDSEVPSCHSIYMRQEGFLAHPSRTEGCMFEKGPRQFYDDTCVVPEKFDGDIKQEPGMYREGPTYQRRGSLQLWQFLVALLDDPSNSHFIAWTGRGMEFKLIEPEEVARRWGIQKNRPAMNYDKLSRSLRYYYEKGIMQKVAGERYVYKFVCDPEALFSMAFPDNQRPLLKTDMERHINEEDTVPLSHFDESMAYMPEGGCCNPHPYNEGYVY
# Sequence of HSF1 (Q00613 whole entry): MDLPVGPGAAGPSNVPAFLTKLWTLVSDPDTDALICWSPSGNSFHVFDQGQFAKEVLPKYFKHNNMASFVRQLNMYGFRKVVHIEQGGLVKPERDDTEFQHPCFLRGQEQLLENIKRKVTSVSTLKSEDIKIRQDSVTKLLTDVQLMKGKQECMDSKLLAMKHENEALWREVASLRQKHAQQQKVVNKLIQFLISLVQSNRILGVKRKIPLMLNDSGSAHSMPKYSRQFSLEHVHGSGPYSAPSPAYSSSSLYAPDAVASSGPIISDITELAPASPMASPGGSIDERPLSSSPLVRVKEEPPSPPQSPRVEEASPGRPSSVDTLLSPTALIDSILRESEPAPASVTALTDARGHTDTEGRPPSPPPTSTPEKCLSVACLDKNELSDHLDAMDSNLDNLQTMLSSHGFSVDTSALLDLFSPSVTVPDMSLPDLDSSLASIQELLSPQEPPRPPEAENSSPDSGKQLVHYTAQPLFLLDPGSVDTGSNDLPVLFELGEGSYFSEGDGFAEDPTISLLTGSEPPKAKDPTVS
# Sequence of SPIB (Q01892 whole entry): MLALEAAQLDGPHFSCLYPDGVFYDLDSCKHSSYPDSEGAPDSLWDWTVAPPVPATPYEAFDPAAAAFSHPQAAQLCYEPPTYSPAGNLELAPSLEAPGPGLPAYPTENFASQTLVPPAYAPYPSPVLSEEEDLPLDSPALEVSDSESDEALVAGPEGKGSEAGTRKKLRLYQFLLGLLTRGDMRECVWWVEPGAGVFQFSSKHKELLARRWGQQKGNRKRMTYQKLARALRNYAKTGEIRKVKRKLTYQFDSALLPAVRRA
# Sequence of ETV5 (P41161 whole entry): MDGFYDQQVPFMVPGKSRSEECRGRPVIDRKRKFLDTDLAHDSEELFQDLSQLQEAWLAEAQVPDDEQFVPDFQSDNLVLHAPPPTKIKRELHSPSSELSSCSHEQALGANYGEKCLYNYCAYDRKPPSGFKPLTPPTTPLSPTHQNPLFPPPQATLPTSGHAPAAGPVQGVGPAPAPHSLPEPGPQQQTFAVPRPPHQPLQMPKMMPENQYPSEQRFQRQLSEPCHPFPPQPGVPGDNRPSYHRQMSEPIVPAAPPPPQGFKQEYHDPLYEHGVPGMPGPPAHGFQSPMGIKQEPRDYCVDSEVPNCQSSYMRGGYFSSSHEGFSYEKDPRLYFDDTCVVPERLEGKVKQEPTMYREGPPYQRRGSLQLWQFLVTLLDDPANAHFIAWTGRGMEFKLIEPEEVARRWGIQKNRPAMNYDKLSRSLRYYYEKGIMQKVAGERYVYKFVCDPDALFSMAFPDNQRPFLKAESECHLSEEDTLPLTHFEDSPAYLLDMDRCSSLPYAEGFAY
# Sequence of ELF1 (P32519 whole entry): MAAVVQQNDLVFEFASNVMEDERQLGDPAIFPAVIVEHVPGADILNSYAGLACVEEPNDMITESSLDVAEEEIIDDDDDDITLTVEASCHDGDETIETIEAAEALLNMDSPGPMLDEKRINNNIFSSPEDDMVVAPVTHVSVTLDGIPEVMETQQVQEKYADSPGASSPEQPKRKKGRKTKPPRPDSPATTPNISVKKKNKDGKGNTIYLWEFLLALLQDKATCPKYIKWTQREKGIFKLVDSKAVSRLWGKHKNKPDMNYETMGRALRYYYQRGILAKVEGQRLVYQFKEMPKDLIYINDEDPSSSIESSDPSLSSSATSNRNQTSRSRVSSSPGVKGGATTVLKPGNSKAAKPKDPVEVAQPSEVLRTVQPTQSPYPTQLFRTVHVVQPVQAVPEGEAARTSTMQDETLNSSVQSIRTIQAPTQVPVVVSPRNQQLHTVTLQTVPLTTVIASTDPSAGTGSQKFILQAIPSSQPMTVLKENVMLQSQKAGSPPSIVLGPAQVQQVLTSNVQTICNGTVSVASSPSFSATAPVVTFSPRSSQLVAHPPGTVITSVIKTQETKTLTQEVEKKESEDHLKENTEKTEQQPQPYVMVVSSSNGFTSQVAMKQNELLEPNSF
sequence,measurement,setting,value
TACCAC,binding signal,FLI1,"1.2 fold enrichment (6-mer frequency, TF over GST control)"
same,binding signal,ELK1,"1.32 fold enrichment (6-mer frequency, TF over GST control)"
same,binding signal,GABPA,"1.18 fold enrichment (6-mer frequency, TF over GST control)"
same,binding signal,ERG,"1.17 fold enrichment (6-mer frequency, TF over GST control)"
same,binding signal,ELF1,"1.32 fold enrichment (6-mer frequency, TF over GST control)"
same,binding signal,EHF,"1.23 fold enrichment (6-mer frequency, TF over GST control)"
same,binding signal,SPI1,"1.24 fold enrichment (6-mer frequency, TF over GST control)"
same,binding signal,SPIB,"1.26 fold enrichment (6-mer frequency, TF over GST control)"
same,binding signal,ELK3,"1.14 fold enrichment (6-mer frequency, TF over GST control)"
same,binding signal,FEV,"1.3 fold enrichment (6-mer frequency, TF over GST control)"
same,binding signal,ETV5,"1.19 fold enrichment (6-mer frequency, TF over GST control)"
same,binding signal,HSF1,"1.12 fold enrichment (6-mer frequency, TF over GST control)"
same,binding signal,SPIC,"1.25 fold enrichment (6-mer frequency, TF over GST control)"
same,binding signal,ELF4,"1.23 fold enrichment (6-mer frequency, TF over GST control)"
same,binding signal,ELK4,"1.18 fold enrichment (6-mer frequency, TF over GST control)"
same,binding signal,ETV2,"1.2 fold enrichment (6-mer frequency, TF over GST control)"
same,binding signal,ELF3,"1.25 fold enrichment (6-mer frequency, TF over GST control)"
same,binding signal,CRX,"1.17 fold enrichment (6-mer frequency, TF over GST control)"
same,binding signal,ETV1,"1.24 fold enrichment (6-mer frequency, TF over GST control)"
